Source: the supplement of paper PMC12636033
± gives the standard deviation of the averaged measurements. Whole data set: some 33,000 sequences, median “E-score (rank enrichment, -0.5 to 0.5)” near -0.0043, cut for the highest 2% near 0.24. This excerpt belongs to a sample that is enriched for the highest values.

tested on: 2Sp-muMax20 (muMax20 with two 2,6-bis(methyl)pyridine Cys staples); assay: PBM 8-mer E-score (E-score (rank enrichment, -0.5 to 0.5)); higher = stronger preferential binding
Procedure: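 Protein binding microarray (universal PBM chip covering all 10-mers in fixed probe flanks) with chemically synthesized human Max(13-93) bHLH-LZ analogs (not full-length Max) bearing noncanonical residues (hArg, Tha, Aib, Nle at 65) and aromatic Cys staples. Read-out per 8-mer (and its reverse complement): E-score (rank-based enrichment, -0.5 to 0.5) and Z-score of median probe intensity.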

First: CTCAAACA
Second: AATAAAAC
The “PBM 8-mer E-score” value of the first is lower: -0.00491 ± 0.013 for the first, 0.223 ± 0.072 for the second.

First: ATCAAACA
Second: ATCAAGCA
The “PBM 8-mer E-score” value of the first is higher: 0.26 ± 0.0065 for the first, -0.065 ± 0.053 for the second.

AATAACAT and AATAAAAA are within error of each other in “PBM 8-mer E-score” value: 0.221 ± 0.13 for the first, 0.258 ± 0.0034 for the second.

ATAAAACG and AGACACAC are within error of each other in “PBM 8-mer E-score” value: 0.145 ± 0.057 for the first, 0.158 ± 0.0089 for the second.

First: GCTTCAGA
Second: AATCGATT
The “PBM 8-mer E-score” value of the first is lower: -0.0923 ± 0.073 for the first, 0.0682 ± 0.041 for the second.

First: AAACGAGG
Second: CAGATGTC
The “PBM 8-mer E-score” value of the first is higher: 0.0592 ± 0.027 for the first, -0.0701 ± 0.0093 for the second.

Compared with CCCAGGTA, AATACAAA is higher in “PBM 8-mer E-score” value: -0.0104 ± 0.052 for the first, 0.28 ± 0.018 for the second.

Compared with AATACAAT, TATACAAA is higher in “PBM 8-mer E-score” value: 0.0568 ± 0.04 for the first, 0.256 ± 0.065 for the second.

First: AATACAAC
Second: AATACATA
The “PBM 8-mer E-score” value of the first is higher: 0.221 ± 0.053 for the first, 0.139 ± 0.0041 for the second.

AATACAGA and GATACGCA are within error of each other in “PBM 8-mer E-score” value: 0.00182 ± 0.094 for the first, 0.0806 ± 0.032 for the second.

Going from CATACAAA to AATACAAG, the “PBM 8-mer E-score” value rises from 0.0246 ± 0.065 to 0.245 ± 0.086.

Compared with AATACGCA, AATACGCT is lower in “PBM 8-mer E-score” value: 0.286 ± 0.0084 for the first, 0.217 ± 0.0037 for the second.

GATACAAA and GCGTCCAA are within error of each other in “PBM 8-mer E-score” value: 0.084 ± 0.0085 for the first, 0.016 ± 0.062 for the second.

Going from TAGGATCA to CAATAGTC, the “PBM 8-mer E-score” value rises from -0.0923 ± 0.052 to -0.0201 ± 0.017.

ACGTGGTG and ACGTGGTC are within error of each other in “PBM 8-mer E-score” value: 0.236 ± 0.017 for the first, 0.129 ± 0.092 for the second.

Compared with GCGTGGTA, AGGTGGTG is lower in “PBM 8-mer E-score” value: 0.237 ± 0.045 for the first, -0.104 ± 0.087 for the second.

Going from CCGTGGTA to ACGTGGTA, the “PBM 8-mer E-score” value rises from -0.156 ± 0.15 to 0.146 ± 0.11.

GATTACGA and AAATCCCT are within error of each other in “PBM 8-mer E-score” value: 0.0561 ± 0.094 for the first, -0.0147 ± 0.019 for the second.

GAGGCGCA and ACTTTCCG are within error of each other in “PBM 8-mer E-score” value: 0.0587 ± 0.03 for the first, 0.00749 ± 0.064 for the second.

Compared with ACCTTGAC, AAACTATA is higher in “PBM 8-mer E-score” value: 0.00626 ± 0.011 for the first, 0.115 ± 0.0056 for the second.

CAACTATA and TAACTATA are within error of each other in “PBM 8-mer E-score” value: 0.203 ± 0.018 for the first, 0.255 ± 0.07 for the second.

Going from CCCTTTTC to AATTACCC, the “PBM 8-mer E-score” value rises from -0.0442 ± 0.061 to 0.237 ± 0.0059.

First: CATTACCC
Second: AATTACCA
The “PBM 8-mer E-score” value of the first is lower: 0.0244 ± 0.022 for the first, 0.171 ± 0.012 for the second.

GATGCAGC and GTGGTCGA are within error of each other in “PBM 8-mer E-score” value: 0.0324 ± 0.041 for the first, 0.0711 ± 0.071 for the second.

First: AAGATCTA
Second: AAGATCTT
The “PBM 8-mer E-score” value of the first is lower: -0.063 ± 0.13 for the first, 0.322 ± 0.058 for the second.

AAGATCTG and GGGATAAA are within error of each other in “PBM 8-mer E-score” value: 0.0472 ± 0.038 for the first, 0.0538 ± 0.03 for the second.

First: ATTGTACC
Second: ATTGTATA
The “PBM 8-mer E-score” value of the first is lower: 0.0323 ± 0.019 for the first, 0.2422 ± 0.0019 for the second.

ATTGTCTA and ATTGTACA are within error of each other in “PBM 8-mer E-score” value: 0.269 ± 0.012 for the first, 0.26 ± 0.016 for the second.

ACTGTATA and CTTGTACA are within error of each other in “PBM 8-mer E-score” value: 0.213 ± 0.085 for the first, 0.192 ± 0.026 for the second.

First: ATTGTCTC
Second: GTTGTCTA
The “PBM 8-mer E-score” value of the first is lower: -0.126 ± 0.07 for the first, 0.0499 ± 0.064 for the second.

GTTGTATA and CCTGTATA are within error of each other in “PBM 8-mer E-score” value: 0.167 ± 0.024 for the first, 0.0769 ± 0.072 for the second.

Compared with CTTGTATA, GCTGTATA is higher in “PBM 8-mer E-score” value: 0.17 ± 0.0046 for the first, 0.25 ± 0.021 for the second.

AAGCCAGT and ACCAAGAC are within error of each other in “PBM 8-mer E-score” value: -0.0999 ± 0.034 for the first, -0.0903 ± 0.027 for the second.

GGCGCGTA and ATTTAATG are within error of each other in “PBM 8-mer E-score” value: 0.126 ± 0.013 for the first, 0.122 ± 0.031 for the second.

ACAACACG and TAAGAGCA are within error of each other in “PBM 8-mer E-score” value: 0.185 ± 0.037 for the first, 0.145 ± 0.072 for the second.

TAACGACA and GTAGAGAA are within error of each other in “PBM 8-mer E-score” value: 0.087 ± 0.0014 for the first, -0.00059 ± 0.14 for the second.

First: CTTGTATC
Second: ATTGTATC
The “PBM 8-mer E-score” value of the first is lower: 0.141 ± 0.019 for the first, 0.254 ± 0.043 for the second.

First: ATTGTATG
Second: AGCTTAGG
The “PBM 8-mer E-score” value of the first is higher: 0.135 ± 0.036 for the first, -0.22 ± 0.016 for the second.

ACACTTTG and CTAGGGGC are within error of each other in “PBM 8-mer E-score” value: 0.0709 ± 0.076 for the first, 0.0163 ± 0.073 for the second.

Compared with ACCGGTAG, CTACCGGA is higher in “PBM 8-mer E-score” value: -0.253 ± 0.036 for the first, -0.147 ± 0.0082 for the second.

Compared with ACCGCGTG, CACGCGTG is higher in “PBM 8-mer E-score” value: 0.284 ± 0.038 for the first, 0.376 ± 0.015 for the second.

Compared with CACGCGTC, ACCGCGTC is lower in “PBM 8-mer E-score” value: 0.2622 ± 0.0015 for the first, -0.0765 ± 0.041 for the second.

AACGCGTA and ACCGCGTA are within error of each other in “PBM 8-mer E-score” value: -0.0641 ± 0.026 for the first, -0.0143 ± 0.044 for the second.
